According to the supplement of paper PMC11417369:
In all, about 25,000 sequences were measured (“ln(normalized median fluorescence intensity)”: median about 6.7, highest 2% from about 10 on). This is one part of a sample in which the highest values are shown more often than they occur.

The sequences below were run on PfHDP1 homeodomain (GST-tagged) (assay: gcPBM binding intensity (ln(normalized median fluorescence intensity)); higher = stronger DNA binding).
How it was run: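 Each value is the highest Masliner-normalised natural-log median intensity across replicate spots of either orientation of a probe. The probes were primer-extended double-stranded 36-bp intergenic genomic sequences on an Agilent 4 × 180k array, alongside negative controls, exposed for 1 h to GST-tagged P. falciparum DNA-binding domains expressed in E. coli. Bound protein was picked up with Alexa488 anti-GST antibody and scanned at 488 nm.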

Sequence	gcPBM binding intensity (ln)
TTATGGTGCATGAAATCACACATTGATATATATGCT [CACACA_site5352]	8.81
CTTATGTGCATACCTACACACTTACAGATATATATA [CACACA_site5622]	9.61
CAATATATTATATGGGTGCAAACCACATATAAATAA	8.55
TTACATAATATATGTACACACGCAAATACTTAGAAT [CACACA_site320]	6.63
TAAAACTTATACAAATGTACAAATATATATATATAT [XGTACX_site4661]	9.19
AAAAAATATATTTGCACACTCAAAAAAAAAAAAAAA [CACACA_site859]	10.3
TATTTTTATCAATTCACACATAAATATATTTATATG [CACACA_site5547]	6.57
AAAAGATATATTATATGTACTAATTATATGATAAAT [XGTACX_site4192]	6.32
TCCAATTGTTCTAGTGTGCACATAAATAAATCTCAT	11
ACACATATGCATATATGTACATAATATATTAAACTT [XGTACX_site5975]	6.76
AAATAAAATTATAATACATGCATACATACATATATA [TGCATGCA_site69]	6.3
TGTATTATATATACACAAATATTTATGTGTGTGTTT [XGTACX_negctrl_site475]	6.71
GCTTGTACATTTTTAAAAAATGACTTCGAAAGGAAT [CACACA_negctrl_site453]	7.01
TTTAAAACCCTAAAAAAAAAAAAAAAAAAAAAAAAA [CACACA_negctrl_site1212]	6.26
ATACATATGGTGGATCGTACATATATATAATATGTA [XGTACX_site8631]	6.5
TTTATATTTTATAAATTATTCATAAATATATTTGTA [TGCATGCA_negctrl_site175]	6.34
TTCCAAAAAATTATTACACACATATGGGCACATATA [CACACA_site679]	6.54
CCATATCTTTTTTGCACACACTACAATAAAACAAAA [CACACA_site4995]	10.6
TATATATATTTCCAGTGTACTTATTTTTTAATCAAT [XGTACX_site8220]	6.7
ATATATGTAACATATTGTACATATATGTATGTATGT [XGTACX_site3281]	6.97
TTTTTATATATATGTATAAATATTTTTTCTATTTAT [XGTACX_negctrl_site606]	6.46
AATATAATATAATGCACACATAAAAAAAAAATCAAA [CACACA_site122]	11
TAAATTTTTAAATACACACATACACCCATACAGACA [CACACA_site548]	7.18
AGGTATATATTACAAGTGCACTGTAAAATTAAAATT	10.5

Sequence	gcPBM binding intensity (ln)
AAATATTACATACACGCACACATTAATATATTTAAA [CACACA_site2603]	7.25
AAAAATTAAATAAATTTACACACTAATAATTACATA [CACACA_site8260]	6.3
TTATATGCTCAATGTTGTACATGTAGATATATATAT [XGTACX_site8211]	9.77
TCTTTCCTTATTAAAACACACAAATACATTATTTAA [CACACA_site2147]	6.7
CACTAATATATATACAGTACATAATAAAGTATATAA [XGTACX_site6875]	6.16
AATTATATAACAAATTGTACGAATGAAAATATTATT [XGTACX_site4237]	6.79
TTATATTTTAAGAAATGTACATGATATAATTATCAA [XGTACX_site8693]	6.39
TTTGTTATTTTTTATTGTACTTTTTTTCTTTCATAA [XGTACX_site4302]	7.03
TAACTTCAAAAATCTTGTACATAAATATATAAAACA [XGTACX_site8574]	6.29
TAAAAAATAAATATATGTACATATTTATTTTTTTTT [XGTACX_site850]	6.19
TATTTTAGTAAAGGTGGTACTTTTAAGTTCATGTAT [XGTACX_site1854]	6.23
CTACTTAATATTTGTACACACATATTTAACCTACTA [CACACA_site5725]	7.02
AAAATTAAAAATAACACACACATATTTATATTTATA [CACACA_site7329]	6.24
GTTTTATTTATTTCATGTACACAAAAAAGGTTTTAA [XGTACX_site6525]	6.97
AGACACGTATACGATGCACACGTATGCTTTATATAT [CACACA_site9363]	8.32
TAAAAAATTAATAAAGTGCATAAATATTACAATATT	7.68
TTTTTTTTTTTTTGCACACACATATATAAATATATA [CACACA_site3949]	9.41
TTTCTTCTGCATTATGCACACTATAATTCGTTAAAA [CACACA_site5568]	10.5
AAAATAATCTTATGCACACCAAAAATTTATATAATC [CACACA_site1235]	10.6
TTATTTATTTTTATATGTACACAAAAAAAAAAAAAA [XGTACX_site1459]	6.53
ATTGAATTCCAACTGGTGCACCAGTAAGATTGAAAA [GTGCAC_site9895]	10.1
TTTTATCACATTATTGCACACACATAAAGAAAAAAA [CACACA_site8922]	9.63
AAGTGCATATTATTCACACATAATAATTGTATACCT [CACACA_site5965]	10.5
ATATATATATATATATGTACATATTATTAATAATAT [XGTACX_site6667]	9.32

Sequence	gcPBM binding intensity (ln)
AATGTCATGATACATACACACACATACACATACACA [CACACA_site8665]	6.98
TTTATTTATATTTATACACACAAACATAATACTACT [CACACA_site7039]	6.82
TCTTTTCTTTTGTGTGTGCACATATAAGCATGAAAC [GTGCAC_site9910]	10.4
TATTAACAAAATTTTTAACACACAAAAAAAAAAAAA [CACACA_site8542]	6.18
TTAAACTTGTTTTGGATGCACTATATAATTCATTTT [GTGCAC_site9549]	7.2
TTCAAAATAAAAAATTCACACACATATATATATATA [CACACA_site8653]	9.22
TGTTATTACTTTATATCATCTTAAAATAAGCATATT [CACACA_negctrl_site1501]	6.26
TAGACAAAATATAATGCACACTATTATTTTTATTTA [CACACA_site5508]	10.4
TGAACTCATAGGAAAACACACATATGTGCAATATAT [CACACA_site6231]	11.3
AATCATATTAGTATGGTGCAATATATATATAAATAT [GTGCAC_site9800]	10.5
TATATTTATATATTAGTGCACTTTTTGTTAATTTTT	10.3
ACACATACACATTAGGTGCATATATTTCAATATTAC [GTGCAC_site9423]	9.83
GTTATATTTTTTTATACACACTGGAATATATAAATA [CACACA_site4282]	6.76
TTCTTACACGTTTGCACACTAAAATATATATATATA [CACACA_site434]	10.7
AATATAATATAATGCACACATAAAAAAAAAAAAAAA [CACACA_site304]	10.9
TTCTATTTTATATGTGCACACATATACACCCACAAA [CACACA_site1130]	10.9
TTATATGCATAAAAAGGTACACATATATAAATAAAT [XGTACX_site6894]	6.68
GACTCATTAAGGATTATTCCTAATGATCAAAAGAAC [CACACA_negctrl_site515]	6.54
ACAAATAAGTTTTGTAGTACTGTGTATATATATATA [XGTACX_site6901]	8.95
TATATAAAGATATATACACACAAAAAAAAAAAAAAA [CACACA_site6778]	6.32
ACTATCATTTTTTTAACACACAAAAAAAATAAAATA [CACACA_site3519]	6.44
CACTTAAAAAAAATACGTACACATATATATATATAT [XGTACX_site2054]	9.39
AATCAAAGTAATTTAACACACAATTTTAATACTGTT [CACACA_site7169]	6.23
TTTCTATAATATATATGTACATATATAATATGTCGT [XGTACX_site3676]	6.58

Sequence	gcPBM binding intensity (ln)
TAAAATAAATTGTGCACACATATTTATAAATATGAA [CACACA_site2331]	10.7
TCCTTTCAACCATATATAATGACATGTACTCAAAAA [GTGCAC_negctrl_site417]	6.77
AAAAGATAATTATGCACACACACACCCAGACACAAC [CACACA_site5428]	10.4
ATTGTGCACTTATATGCACACATTTTAGTTTTTTTT [CACACA_site2028]	11.5
AAAAGGAGAAATATTGCACACGTGCAAAATGGTATG [CACACA_site4300]	11
TTTGTTTTATCTTATATGCACACGATAAAAAAAAAA [CACACA_site2673]	9.69
ATATATATTATGTGTGTGCACTTTTGTTATTATTAT	9.03
TAATATAATATATGCACACAAATATGTATATATGTG [CACACA_site2134]	9.77
TATGTGTATTTATTTGCATGTTGGTTGTATTTTTTC [TGCATGCA_site479]	6.94
TATATATATATATATGCATGTACATATATTTGTTAT [TGCATGCA_site379]	9.2
TTGTTCGATATATGCACACAGTTTTGTTATTTTTCC [CACACA_site4972]	9.91
TATAATAAATCATATGCATGTTGAAAAAAAAAAAAA [TGCATGCA_site923]	6.46
ACTAAACTTTTATGTACACACATATAACATTAATTT [CACACA_site5276]	6.98
ACATATTATTCAAGTGCACACTTTATATTTATGATT [CACACA_site3295]	8.81
TGTGTATATGTGCAAAGTACAAAAAAGAAATTATTT [XGTACX_site7569]	9.87
TTCTGTATAATATAAAAACAAAAATTAAATTAAAAC [CACACA_negctrl_site81]	6.43
ACTAAACTTATATGTACACACATATAACATTAATTT [CACACA_site2258]	6.67
TTCTGCAGCAATGTTTTTTTTAAATATTTATATGGT [CACACA_negctrl_site1815]	6.51
TCTTAAAATATATAGGTGCAAAAAAAAAAAAAAAAA	8.62
CTTATATTAATTATTACACACATATTTATAAATGCA [CACACA_site6501]	6.66
CAAATATATATGTTCACACATATAATTATTGTGAAA [CACACA_site4190]	6.4
AGGAAAATTATGAATGGTACAGAATATATTAGGAGA [XGTACX_site6282]	7.46
GTAGACTGAAACCACACACACATATATATATATATT [CACACA_site605]	6.93
